# In PubChem BioAssay (EPA / NIEHS):
# Active and inactive are the calls of the source. How the source made its calls: active means hit-call score of the fitted dose curve at least 0.9, where 1 is the maximum; inactive means score below 0.9.
# Read-out: TIMP metallopeptidase inhibitor 1 (TIMP1), TIMP1 (gene 7076)
# Assay: BSK_MyoF_TIMP1: BioMAP Diversity Plus: MyoF Assay for TIMP metallopeptidase inhibitor 1 (TIMP1) Biomarker Activity (AID 2284269)
# Settings: primary human lung fibroblasts
# Procedure: BSK_MyoF is a cell-based, multiplexed-readout assay that uses lung fibroblasts, […], with measurements taken at 24 hours after chemical dosing in a microplate: 96-well plate.BSK_MyoF_TIMP1 is an assay component measured in the BSK_MyoF assay. It measures TIMP-1 antibody related to regulation of gene expression using ELISA technology.Data from the assay component BSK_MyoF_TIMP1 was analyzed at the endpoint, BSK_MyoF_TIMP1, in the positive analysis fitting direction relative to DMSO as the negative control and baseline of activity. Using a type of binding reporter, gain or loss-of-signal activity can be used to understand protein changes. To generalize the intended target to other relatable targets, this assay endpoint is annotated to the 'protease' intended target family, where the subfamily is 'matrix metalloproteinase'.
# The levels of cell surface (or secreted, indicated by the prefix "s") biomarker endpoints were measured by ELISA. Overt cytotoxicity to cells in confluent adherent cultures (all systems other than the BT system) was assessed by measuring total protein levels using sulforhodamine B (SRB) staining in parallel cultures at the time of biomarker measurements, indicated as SRB endpoints. For proliferation assays for adherent cell types, individual cell types are cultured at sub-confluence and relative cell numbers quantified by SRB staining at time points optimized for each system (48 h: 3C and CASM3C systems; 72 h: BT and HDF3CGF systems; 96 h: SAg system). SRB was performed by staining cells with 0.1% SRB after fixation with 10% TCA and reading wells at 560 nm.Viability and proliferation of PBMC (T cells) was quantified by Alamar Blue reduction for the SAg and BT systems. For PBMC viability (referred to as PBMC Cytotoxicity within the assay endpoint names), cells were plated (75,000/well in a 96-well plate) and then chemical samples added for 1 h before addition of activators, SEB and TSST-1 (20 ng/mL final concentration each). Cells were incubated for 90 h. Then, Alamar Blue (20 uL/well) (Invitrogen, Cat DAL1100) was added for 6 h, and the plates were read with a fluorescence microplate reader at 546/580 nm (excitation/emission). For PBMC proliferation, cells were plated and activated as above but incubated for only 16 h prior to addition of Alamar Blue. Plates were read after 6 h.
SMILES,outcome,AC50
Cc1cc(Cl)ccc1N,inactive,–
N#CCCC(Br)(C#N)CBr (stereo not given),–,20 µM (active)
Cc1cc(C(C)(C)c2ccc(O)c(C)c2)ccc1O,inactive,–
CCCCCCCCCCCCN(C)C,inactive,–
O=C(O)COc1cc(Cl)c(Cl)cc1Cl,inactive,–
O=S(=O)(c1ccc(Cl)cc1)c1cc(Cl)c(Cl)cc1Cl,inactive,–
CCOP(=O)(OCC)SCCSCC,inactive,–
Cc1ccc2nc3sc(=O)sc3nc2c1,inactive,–
Oc1cccc(-c2ccccc2)c1,inactive,–
CCOP(=S)(OCC)SCS(=O)(=O)C(C)(C)C,inactive,–
Cc1ccc(OP(=O)(Oc2ccc(C)cc2C)Oc2ccc(C)cc2C)c(C)c1,inactive,–
OC(Cc1ccccc1Cl)(Cn1[nH]cnc1=S)C1(Cl)CC1 (stereo not given),inactive,–
O=c1oc2ccccc2c(O)c1C(CC(O)c1ccc(-c2ccc(Br)cc2)cc1)c1ccccc1 (stereo not given),–,7.83 µM (active)
C[C@]12CC[C@@H](O)C[C@@H]1CC[C@@H]1[C@@H]2CC[C@]2(C)C(=O)CC[C@@H]12,inactive,–
CC(C=O)Cc1ccc2c(c1)OCO2 (stereo not given),inactive,–
Cc1c([N+](=O)[O-])c(C)c([N+](=O)[O-])c(C(C)(C)C)c1[N+](=O)[O-],inactive,–
Cc1ccccc1OP(=O)(Oc1ccccc1C)Oc1ccccc1C,–,20 µM (active)
Cc1cc(Cl)ccc1OC(C)C(=O)O (stereo not given),inactive,–
CCOP(=O)(OCC)OC(=CCl)c1ccc(Cl)cc1Cl,inactive,–
Cc1cccc(OP(=O)(Oc2cccc(C)c2)Oc2cccc(C)c2)c1,inactive,–

SMILES,outcome,AC50
CC(C)(COCC1CO1)COCC1CO1 (stereo not given),inactive,–
CC1(C)[C@H](C(=O)O[C@H](C#N)c2cccc(Oc3ccccc3)c2)[C@@H]1/C=C(\Cl)C(F)(F)F,inactive,–
Oc1ccc(Cc2ccc(O)cc2)cc1,inactive,–
CCOC(=O)CC(=O)CCl,inactive,–
O=[N+]([O-])c1cccc2ccccc12,inactive,–
c1ccc(-c2cccc(-c3ccccc3)c2)cc1,inactive,–
[Cl][Sn]([c]1ccccc1)([c]1ccccc1)[c]1ccccc1,–,0.355 µM (active)
O=C1C=CC(=O)c2ccccc21,–,4.43 µM (active)
CCN(CC)C(=O)C(Cl)=C(C)OP(=O)(OC)OC,inactive,–
CC(C)=CC1C(C(=O)OCc2cccc(Oc3ccccc3)c2)C1(C)C (stereo not given),inactive,–
COCC(=O)N(c1c(C)cccc1C)[C@H](C)C(=O)OC,inactive,–
CC(C)(C)c1cc([N+](=O)[O-])cc(C(C)(C)C)c1O,inactive,–
O=[N+]([O-])c1ccc(Nc2ccccc2)cc1,inactive,–
Nc1ccc(N)cc1,inactive,–
CCC(C)(C#N)N=NC(C)(C#N)CC (stereo not given),inactive,–
O=S(=O)(C(Cl)(Cl)Cl)C(Cl)(Cl)Cl,–,2.93 µM (active)
CCOC(=O)CCN(SN(C)C(=O)Oc1cccc2c1OC(C)(C)C2)C(C)C,inactive,–
CCCCN(CCCC)C(=S)[S-].CCCCN(CCCC)C(=S)[S-].[Ni+2],inactive,–
OC(Cc1ccccc1Cl)(Cn1cncn1)C1(Cl)CC1 (stereo not given),inactive,–
CCOC(=O)C(SP(=S)(OC)OC)c1ccccc1 (stereo not given),inactive,–
